Screen size: about 33,000 compounds; about 70 (0.2%) were called active. No stated cut-off is given here; in the data, active means inhibition above about 30%; inactive means the rest. Not all results are given here.
Each molecule was assayed against Coagulation factor XII (Homo sapiens) (UniProt P00748) (assay: human FXIIa protease inhibitors, primary screen, biochemical, single well (AID 701;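 further: 0% = enzyme with vehicle only and 100% = no enzyme blank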)). Conditions: purified human FXIIa, AMC substrate fluorescence, 2 h; at 10 µM; stronger effect = higher value.
Sequence of Coagulation factor XII (Homo sapiens) (P00748 20-372 limits assumed): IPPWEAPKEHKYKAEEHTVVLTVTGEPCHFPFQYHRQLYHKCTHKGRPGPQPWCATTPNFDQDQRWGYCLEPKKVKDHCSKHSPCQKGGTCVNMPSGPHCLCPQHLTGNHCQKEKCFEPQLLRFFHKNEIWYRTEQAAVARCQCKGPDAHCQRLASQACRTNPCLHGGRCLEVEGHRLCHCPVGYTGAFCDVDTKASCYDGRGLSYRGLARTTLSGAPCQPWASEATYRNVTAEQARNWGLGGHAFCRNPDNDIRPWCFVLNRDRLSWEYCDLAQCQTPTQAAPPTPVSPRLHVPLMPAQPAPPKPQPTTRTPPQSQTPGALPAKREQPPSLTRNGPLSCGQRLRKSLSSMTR
Sequence of Coagulation factor XII (Homo sapiens) (P00748 373-615 limits assumed): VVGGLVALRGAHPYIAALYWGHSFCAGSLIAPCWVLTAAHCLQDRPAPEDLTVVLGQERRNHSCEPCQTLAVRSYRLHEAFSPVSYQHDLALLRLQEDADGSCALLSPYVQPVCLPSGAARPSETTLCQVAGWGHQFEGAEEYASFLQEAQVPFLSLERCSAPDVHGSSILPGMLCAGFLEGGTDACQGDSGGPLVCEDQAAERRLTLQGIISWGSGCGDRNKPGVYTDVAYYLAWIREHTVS

inhibition, inactive:
O=C(O)CCN=C1CCc2ccccc2N1 6.9%
O=C(NCc1ccccc1Cl)c1csc2c1CCCCC2 5.87%
CC1(C)N=C(c2ccccn2)C(C)(C)N1O -0.08%
O=C(NCc1ccco1)C1(c2ccc(Cl)cc2)CCCC1 1.49%
CNC(=O)c1nnc(Cc2ccc(Cl)cc2)o1 2.02%
O=C(c1ccc2c(c1)OCO2)N1CCOCC1 0.77%
CCN1C(=O)/C(=C\N2CCOCC2)SC1=S 7.15%
CC1(C)COC(c2cccn2Cc2ccccc2Cl)=N1 6.11%
O=C(CN1CCSCC1)N/N=C/c1ccc(F)cc1F 13.2%
COc1ccc(Cl)cc1C(=O)NCc1cn(C)nc1C 7.49%
COc1ccc(CNc2ccc3c(c2)CCC3)cc1OC 4.51%
O=C1/C(=C\Nc2ccccc2)CCN1c1ncccn1 11.1%
N#Cc1cccc(NC(=O)CCC2CCCC2)c1 5.6%
O=C(NC1CCCC1)C(c1ccccn1)N(C(=O)c1csnn1)C1CCCC1 (configuration not stated) -12%
Cc1cc(C(F)F)n2nc(C(=O)Nc3ccc(S(=O)(=O)NC45CC6CC(CC(C6)C4)C5)cc3)nc2n1 3.77%
CCOc1ccc(C(O)Cn2c(=N)n(CCN3CCCCC3)c3ccccc32)cc1 (configuration not stated) -17.3%
Cc1cc(C(F)(F)F)n2ncc(-c3ccccc3)c2n1 4.27%
CCC1(CC)Cc2ccccc2-c2nc3ccccc3c(=O)n21 -9.34%
Cc1ccc(NS(=O)(=O)c2c(C)[nH]c(=O)[nH]c2=O)cc1C 5.29%
CC(C)NC(=O)CSc1nnc(COc2ccccc2Cl)o1 6.2%
CCOC(=O)N1CCC(N(CCOC)C(=O)Nc2ccc(C)c(C)c2)CC1 11%
N#C/C(=C\c1ccccc1)c1n[nH]c(Cn2cncn2)n1 3.67%
CCOC(=O)c1cnc(SCc2nc(N)nc(Nc3ccc(OC)cc3)n2)nc1N 2.04%
O=C(N/N=C/C=C/c1ccccc1)C1CC1(c1ccccc1)c1ccccc1 (configuration not stated) 7.46%
CCOc1ccc(NC(=O)N(CC(C)C)CC(C)C)cc1 3.85%
CCC(C)NC(=O)C1CCCN(C(=O)NC2CCCCC2)C1 (configuration not stated) 5.82%
O=C(CC12CC3CC(CC(C3)C1)C2)Nc1ccc2c(c1)COC2=O 3.57%
COc1ccc(C)cc1N(C)C(=O)c1coc(=O)c2ccccc12 1.74%
C=CCNC(=O)C1CC=CCC1C(=O)O (configuration not stated) 5.98%
CC1CC(C)CN(CC(=O)N2c3ccccc3CCc3ccccc32)C1 (configuration not stated) -2.18%
COC(CNC(=O)Cn1ncc2ccsc2c1=O)OC 8.94%
Cc1cccc(C)c1NC(=O)CSc1nnc(-c2ccccc2)n1Cc1ccc2c(c1)OCO2 7.65%
CC1(C)CC(CC(=O)O)C(=O)O1 (configuration not stated) -10.1%
COc1ccccc1-c1nc(C#N)c(N2CCC(C(N)=O)CC2)o1 -1.38%
COc1ccc(Br)cc1CN1CCN(C(=O)c2cccc(OC)c2OC)CC1 6.66%
O=C(CCN1c2ccccc2Sc2ccccc21)Nc1ccccc1 4.62%
COc1ccc(NC(=O)C(CC(C)C)NS(=O)(=O)c2ccc3c(c2)CCN3C(C)=O)cc1OC (configuration not stated) 5.4%
CCOC(=O)c1ccc2c(c1)nc(C)n2CC 2.03%
CCCNC(=O)c1ccc(Cl)c(Cl)c1 3.09%
CCCCc1nnc(NC(=O)CS(=O)(=O)Cc2ccccc2)s1 2.19%
N#C/C(=C(\O)CCl)c1nnc2n1CCCCC2 1.09%
Cc1ccc(-n2nc3c(c2NC(=O)CCC2CCCCC2)CS(=O)C3)cc1 (configuration not stated) 2.44%

From PubChem BioAssay AID701 (PCMD, 2007)
